Experimental data published in PubChem BioAssay (NCATS).
Results filed as inconclusive are left out. Active and inactive are the calls of the source. The call rests on the fitted dose curve; in most records, active means well fitted curve in the direction sought with a large enough effect; inconclusive means small, poorly fitted or top-dose-only effect, or another doubt; inactive means no such curve, though single readings can be large; an effect the other way counts as inactive or inconclusive.

Experiments:
[1] = qHTS of pediatric cancer cell lines to identify multiple opportunities for drug repurposing: Primary screen for control Hh wild type fibroblast cells (AID 1347106); further: nearly all actives have a fitted effect of over 55% in size
Method in brief: (§1)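 Cells (500-1,000/well) in growth media were settled 5 h at 37 degrees C, then given compounds for 48 h. Viability was read as CellTiter-Glo luminescence. Primary runs used MIPE at 11 points (0.78 nM-46 µM) and NPC at 8 points (0.59 nM-46 µM); follow-ups used 11 points.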

[2] = qHTS of pediatric cancer cell lines to identify multiple opportunities for drug repurposing: Primary screen for Rh30 cells (AID 1347107); further: nearly all actives have a fitted effect of over 75% in size
Method in brief: as §1

[3] = qHTS of pediatric cancer cell lines to identify multiple opportunities for drug repurposing: Primary screen for Rh41 cells (AID 1347108); further: nearly all actives have a fitted effect of over 70% in size
Method in brief: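 Readout: CellTiter-Glo luminescence, 48 h treatment. Controls DMSO (neutral) and bortezomib 2.3 µM final (positive). Potency and efficacy taken from primary-screen concentration-response curves.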

[4] = qHTS of pediatric cancer cell lines to identify multiple opportunities for drug repurposing: Confirmatory screen for A673 cells (AID 1347110);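 further: cells exposed to compound for 48 h before the viability read; nearly all actives have a fitted effect of over 65% in size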
Method in brief: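 qHTS titration format: primary MIPE 0.78 nM-46 µM (11 pts), NPC 0.59 nM-46 µM; confirmation 11 pts. 48 h, CTG luminescence.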

[5] = qHTS of pediatric cancer cell lines to identify multiple opportunities for drug repurposing: Confirmatory screen for SK-N-MC cells (AID 1347111);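 further: cells exposed to compound for 48 h before the readout; nearly all actives have a fitted effect of over 70% in size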
Method in brief: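 Metabolically active cells were quantified by ATP-dependent luminescence (CellTiter-Glo, 15 min at room temperature) following 48 h treatment. Cells had been plated at 500-1,000 per well and settled for 5 h beforehand.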

[6] = qHTS of pediatric cancer cell lines to identify multiple opportunities for drug repurposing: Confirmatory screen for BT-12 cells (AID 1347112); further: nearly all actives have a fitted effect of over 55% in size
Method in brief: as §1

[7] = qHTS of pediatric cancer cell lines to identify multiple opportunities for drug repurposing: Confirmatory screen for DAOY cells (AID 1347114); further: nearly all actives have a fitted effect of over 65% in size
Method in brief: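 Viability measured as metabolically active cells via CellTiter-Glo luminescence following 48 hours of compound exposure, 11-point dilutions in confirmatory testing. 500-1,000 cells/well plated 5 hours before dosing; controls were DMSO and 2.3 µM bortezomib.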

[8] = qHTS of pediatric cancer cell lines to identify multiple opportunities for drug repurposing: Confirmatory screen for BT-37 cells (AID 1347117); further: nearly all actives have a fitted effect of over 55% in size
Method in brief: as §1

[9] = qHTS of pediatric cancer cell lines to identify multiple opportunities for drug repurposing: Confirmatory screen for TC32 cells (AID 1347118);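 further: cells exposed to compound for 48 h before the read; nearly all actives have a fitted effect of over 65% in size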
Method in brief: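 TC32 cells, 500-1,000/well in growth medium, compound-treated 48 h at 37 °C; viability from CellTiter-Glo luminescence. Primary screen: MIPE 11-point (0.78 nM–46 µM final), NPC 8-point (0.59 nM–46 µM final); confirmatory at 11-point dilutions.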

[10] = qHTS of pediatric cancer cell lines to identify multiple opportunities for drug repurposing: Confirmatory screen for NB1643 cells (AID 1347109); further: nearly all actives have a fitted effect of over 45% in size
Method in brief: as §1

Measured: Potency
Potency means the concentration at half of the fitted maximal effect.

NS(=O)(=O)c1ccc(NC2=CC(=O)c3ccccc3C2=O)cc1
inactive: [1] | [2] | [3]

O=C(NCc1ccncc1)C12C[C@H]3C[C@@H](C1)CC(c1ccc(Cl)cc1)(C3)C2
inactive: [1]
active: [3] 23.5 µM | [4] 9.27 µM | [5] 9.27 µM | [6] 26.1 µM | [7] 13.1 µM | [8] 20.8 µM | [9] 9.27 µM

NC(=O)c1cccc(-c2cc(Nc3ccc(OC(F)(F)F)cc3)ncn2)c1
inactive: [1] | [3]

COc1ccc(-c2nc(N3CCOCC3)c3sc(CN(C)c4ncc(C(=O)NO)cn4)cc3n2)cn1
inactive: [1]
active: [2] 0.209 µM | [3] 0.0296 µM | [10] 0.928 µM | [4] 1.65 µM | [6] 1.85 µM | [7] 1.04 µM

COc1cc(N2CCC(N3CCN(C)CC3)CC2)ccc1Nc1ncc(Cl)c(Nc2ccccc2S(=O)(=O)C(C)C)n1
active: [1] 29.6 µM | [2] 1.05 µM | [10] 1.04 µM | [4] 3.29 µM | [5] 0.657 µM | [7] 16.5 µM | [8] 14.7 µM | [9] 1.85 µM

CC[C@]1(O)C[C@@H]2CN(CCc3c([nH]c4ccccc34)[C@@](C(=O)OC)(c3cc4c(cc3OC)N(C=O)[C@@H]3C45CCN4CC=C[C@](CC)([C@H]45)[C@@H](OC(C)=O)[C@]3(O)C(=O)OC)C2)C1 (some centres not stated)
inactive: [1] | [2] | [10] | [4] | [6] | [8]

CC[C@@H]1C=C(C)C[C@H](C)C[C@H](OC)[C@H]2O[C@@](O)(C(=O)C(=O)N3CCCC[C@@H]3C(=O)O[C@H](C(C)=C[C@@H]3CC[C@H](Cl)[C@H](OC)C3)[C@H](C)[C@@H](O)CC1=O)[C@H](C)C[C@H]2OC
inactive: [1] | [2] | [4]
active: [9] 18.5 µM

c1ccc2c(Cc3c[nH]c4ccccc34)c[nH]c2c1
active: [1] 4.69 µM | [3] 14.8 µM

O=c1[nH]cnc2c1ncn2[C@H]1CC[C@@H](CO)O1
not listed: [5]
inactive: all other assays above

O=C1NC(=O)C(=Cc2ccc(-c3ccc(F)cc3)o2)S1
inactive: [1] | [3]

O=C1c2ccccc2-[n+]2ccc3c([nH]c4ccccc43)c21
active: [1] 9.35 µM | [2] 4.18 µM | [3] 2.96 µM | [10] 2.08 µM | [4] 2.93 µM | [6] 2.93 µM | [7] 1.85 µM | [8] 1.04 µM | [9] 1.31 µM

N#C[C@H]1C[C@H]2C[C@@H]2N1C(=O)[C@@H](N)C12CC3CC(CC(O)(C3)C1)C2
inactive: [1] | [3]

CC1=C(/C=C/C(C)=C/C=C/C(C)=C/C(=O)Nc2ccc(O)cc2)C(C)(C)CCC1
inactive: [1]
active: [3] 9.44 µM

CCCCCCCCCCCC1=C(O)C(=O)C=C(O)C1=O
active: [3] 4.69 µM | [5] 16.5 µM | [9] 10.4 µM
not listed: [4]
inactive: all other assays above

O=C1NC(=O)C(=Cc2ccc3nccnc3c2)S1
inactive: [1] | [3]

O=C(O)CCC1CCC(c2cc(F)ccc2F)(S(=O)(=O)c2ccc(Cl)cc2)CC1 (configuration not stated)
active: [3] 5.9 µM | [5] 20.8 µM | [6] 26.1 µM | [8] 16.5 µM | [9] 20.8 µM
inactive: [1] | [2] | [10]

O=C(NOCC(O)CO)c1cc(Br)c(F)c(F)c1Nc1ccc(I)cc1F (configuration not stated)
inactive: [1] | [3]

CC(=O)O[C@]1(C(C)=O)CC[C@H]2[C@@H]3C=C(Cl)C4=CC(=O)[C@@H]5C[C@@H]5[C@]4(C)[C@H]3CC[C@@]21C
active: [3] 18.8 µM
inactive: [1]

Cc1[nH]c(C=C2C(=O)Nc3ccc(S(=O)(=O)Cc4c(Cl)cccc4Cl)cc32)c(C)c1C(=O)N1CCC[C@H]1CN1CCCC1
active: [3] 18.7 µM | [10] 11.7 µM | [4] 13.1 µM | [5] 9.27 µM | [8] 18.5 µM | [9] 11.7 µM
inactive: [1]

CO[C@H]1C(=O)[C@]2(C)[C@@H](OC)C[C@H]3OC[C@@]3(OC(C)=O)[C@H]2[C@H](OC(=O)c2ccccc2)[C@]2(O)C[C@H](OC(=O)[C@H](O)[C@@H](NC(=O)OC(C)(C)C)c3ccccc3)C(C)=C1C2(C)C
inactive: [1] | [2]
active: [3] 0.001 µM | [4] 0.0059 µM | [5] 0.0033 µM | [9] 0.0033 µM

CC1(C)S[C@H]2[C@H](NC(=O)[C@@H](N)c3ccc(O)cc3)C(=O)N2[C@@H]1C(=O)O
active: [3] 3.72 µM
not listed: [2] | [5]
inactive: all other assays above

N#CC(=C(N)Sc1ccccc1N)C(C#N)=C(N)Sc1ccccc1N
active: [3] 18.7 µM
inactive: [1]

COc1cc2nc(-c3ccc(N4CCN(C)CC4)cc3)nc(NCCN3CCOCC3)c2cc1OC
active: [1] 3.32 µM | [2] 0.0469 µM | [3] 0.296 µM | [4] 0.208 µM | [6] 0.233 µM | [7] 1.17 µM

COc1cccc(-c2cc(=O)c3ccccc3o2)c1N
active: [9] 20.8 µM
not listed: [4] | [5]
inactive: all other assays above

C=C1C(=O)[C@@]23C(CC[C@@H]1[C@H]2O)[C@@]12CO[C@]3(O)[C@@H](O)[C@@H]1C(C)(C)CC[C@@H]2O (some centres not stated)
active: [2] 7.43 µM | [3] 4.69 µM | [10] 4.14 µM | [4] 9.27 µM | [5] 4.65 µM | [6] 7.37 µM | [7] 11.7 µM | [8] 18.5 µM | [9] 13.1 µM
inactive: [1]

COc1ncc(-c2ccc3nccc(-c4ccnnc4)c3c2)cc1NS(=O)(=O)c1ccc(F)cc1F
active: [2] 1.48 µM | [3] 0.0118 µM | [10] 0.465 µM | [4] 0.208 µM | [5] 0.0329 µM | [8] 0.465 µM | [9] 0.0369 µM
inactive: [1]

CC1(C)CCC(CN2CCN(c3ccc(C(=O)NS(=O)(=O)c4ccc(NCC5CCOCC5)c([N+](=O)[O-])c4)c(Oc4cnc5[nH]ccc5c4)c3)CC2)=C(c2ccc(Cl)cc2)C1
active: [3] 18.7 µM | [10] 0.261 µM | [5] 18.5 µM
not listed: [2] | [4]
inactive: all other assays above

CCS(=O)(=O)N1CC(CC#N)(n2cc(-c3ncnc4[nH]ccc34)cn2)C1
active: [3] 18.7 µM
inactive: [1]

Nc1ncnc2c1ncn2[C@@H]1O[C@@H](CO)[C@H](O)[C@H]1O
not listed: [10]
inactive: all other assays above

COc1ccc(-c2coc3cc(O)cc(O)c3c2=O)cc1
active: [4] 0.117 µM | [5] 1.04 µM | [9] 1.04 µM
not listed: [10]
inactive: all other assays above

CC(=O)Oc1cc2c(s1)CCN(C(C(=O)C1CC1)c1ccccc1F)C2 (configuration not stated)
active: [4] 1.04 µM
not listed: [3] | [7]
inactive: all other assays above

Cc1nc(N)sc1-c1ccnc(Nc2ccc(N3CCOCC3)cc2)n1
active: [1] 16.6 µM | [3] 18.7 µM

CCc1ccc(OCc2ccccc2C(=O)Nc2ccc3nc(C)cc(N)c3c2)cc1
active: [1] 9.35 µM | [2] 11.8 µM | [3] 9.35 µM | [10] 9.27 µM | [4] 3.69 µM | [5] 0.827 µM | [6] 9.27 µM | [8] 7.37 µM | [9] 1.17 µM

O=C1NC(=O)C(=Cc2ccc3c(c2)OC(F)(F)O3)S1
active: [7] 26.1 µM
inactive: [1] | [3] | [10] | [6] | [8]

CC1(C)CCC2=C(O1)c1ccccc1C(=O)C2=O
inactive: [1]
active: [2] 23.5 µM | [3] 18.7 µM | [10] 23.3 µM | [8] 23.3 µM | [9] 23.3 µM

N[C@@]1(C(=O)O)CS(=O)(=O)[C@H]2[C@H](C(=O)O)[C@H]21
active: [5] 0.0465 µM | [8] 0.737 µM | [9] 0.0522 µM
not listed: [6] | [10]
inactive: all other assays above

C[N+](C)(C)CC(=O)O
inactive: [2] | [3]

O=c1c(-c2ccc(O)cc2)coc2cc(O[C@@H]3O[C@H](CO)[C@H](O)[C@H](O)[C@H]3O)ccc12
inactive: [2] | [3]

C[C@H]1[C@H](NC(=O)C(=NOC(C)(C)C(=O)O)c2csc(N)n2)C(=O)N1S(=O)(=O)O
inactive: [2] | [3]

COc1cccc([C@@H](C)NCCCc2ccccc2Cl)c1
inactive: [2] | [3]

O=C(O)C(O)Cc1ccc(O)c(O)c1 (configuration not stated)
inactive: [2] | [3]

O=C(Nc1ccccc1-c1cn2c(CN3CCNCC3)csc2n1)c1cnc2ccccc2n1
active: [2] 23.5 µM | [3] 20.9 µM

O=C(NCCN1CCOCC1)c1ccc(Cl)cc1
inactive: [2] | [3]

CC(C)C(=O)Nc1ncc(-c2cc(C(F)F)nn2-c2c(Cl)cccc2Cl)s1
inactive: [2]

Nc1ncnc2ccccc12
active: [3] 23.5 µM
inactive: [2]

COc1ccc2c(Oc3ccc(NC(=O)c4c(C)n(CC(C)(C)O)n(-c5ccccc5)c4=O)cc3F)ccnc2c1
inactive: [1] | [10] | [6] | [8]
active: [4] 14.7 µM

COc1ccc(-c2cc(=O)c3c(O)cc(O)cc3o2)cc1O
inactive: [2]

NC(CO)(CO)CCc1ccc(Sc2cccc(OCc3ccccc3)c2)cc1Cl
inactive: [2]

CC(=NNC(=S)N1CCC1)c1ccccn1
inactive: [10] | [5] | [6] | [8] | [9]
active: [1] 0.166 µM | [4] 23.3 µM

CN(C)Cc1ccc(-c2nc3cccc4c3n2CCNC4=O)cc1
inactive: [2] | [3]
